# Assay outcomes as filed in PubChem.
# GRIN3A LBD mod: modulators (binders) of human NR3A ligand-binding domain; hit rate 2.5% among 340,000; NR3A LBD differential scanning fluorimetry, Tm shift; 0% = protein alone, 100% = glycine-bound protein; AID 1259313; Tm shift relative to glycine control, % at 25 µM;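 active means melting temperature shift of at least 10% of the positive control shift, at one fixed dose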
# ANO1 activ: mouse TMEM16A channel activation, primary screen; hit rate 0.3% among 340,000; HEK293 TMEM16A/YFP-H148Q/I152L, iodide quench fluorescence; hits give low values; Q8BHY3; B-score at 10 µM;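 active means fluorescence-ratio B-score plate-corrected deviation score at least 3 library SD below zero, with starting fluorescence score within 5 deviations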;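 further: channel opened by trigger with iodide after compound preincubation; score built on the fluorescence ratio of max minus min over baseline; more negative score means more quench and so TMEM16A activation or potentiation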
# Target sequence (Q8BHY3 whole entry, looked up): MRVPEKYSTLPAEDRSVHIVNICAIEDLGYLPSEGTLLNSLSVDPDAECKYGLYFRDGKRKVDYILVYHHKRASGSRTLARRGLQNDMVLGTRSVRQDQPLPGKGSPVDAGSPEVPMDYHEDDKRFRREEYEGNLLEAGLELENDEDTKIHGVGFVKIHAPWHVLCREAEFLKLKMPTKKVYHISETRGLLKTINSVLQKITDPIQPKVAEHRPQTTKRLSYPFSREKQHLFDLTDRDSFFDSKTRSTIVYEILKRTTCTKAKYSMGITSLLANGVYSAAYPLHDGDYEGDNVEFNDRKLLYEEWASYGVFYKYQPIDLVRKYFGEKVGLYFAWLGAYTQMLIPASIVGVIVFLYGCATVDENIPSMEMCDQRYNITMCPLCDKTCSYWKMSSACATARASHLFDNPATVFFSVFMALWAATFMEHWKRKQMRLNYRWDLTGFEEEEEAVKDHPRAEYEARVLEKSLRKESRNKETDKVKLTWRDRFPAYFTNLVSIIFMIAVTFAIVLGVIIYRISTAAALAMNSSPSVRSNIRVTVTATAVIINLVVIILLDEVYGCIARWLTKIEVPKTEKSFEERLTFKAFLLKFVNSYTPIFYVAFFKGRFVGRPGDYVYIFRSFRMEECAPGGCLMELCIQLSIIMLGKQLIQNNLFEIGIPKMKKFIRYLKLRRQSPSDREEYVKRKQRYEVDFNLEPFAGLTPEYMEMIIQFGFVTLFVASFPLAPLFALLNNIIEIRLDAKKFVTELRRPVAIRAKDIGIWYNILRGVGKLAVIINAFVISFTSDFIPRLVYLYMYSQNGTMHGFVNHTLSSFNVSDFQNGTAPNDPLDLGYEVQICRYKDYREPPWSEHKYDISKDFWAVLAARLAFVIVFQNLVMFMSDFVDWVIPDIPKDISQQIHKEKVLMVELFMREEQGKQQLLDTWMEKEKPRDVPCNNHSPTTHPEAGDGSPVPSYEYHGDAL
# MPTP block: permeability transition pore inhibition. isolated mouse mitochondria, Ca2+ swelling absorbance, 30 min. inhibition, % at 10 µM. hit rate 1.4% among 360,000;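 active means inhibition of 50% or more, scaled per plate between neutral and stimulator controls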;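 further: 0% = DMSO wells given calcium and 100% = 1 mM EGTA wells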
# CRFR2-BP antag: antagonists of CRF-binding protein/CRF-R2 receptor complex; HEK293 CRF-R2/CRF-BP, CRF-induced calcium fluorescence; inhibition, % at 11.8 µM; hit rate 0.59% among 350,000;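 active means inhibition of the ligand-induced calcium signal above about 50% at the single tested concentration, limit read from the data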
# ANO1 block: mouse TMEM16A channel inhibition, primary screen. HEK293 TMEM16A/YFP iodide influx fluorescence, ionomycin. Q8BHY3. AID 588511. hit rate 1.2% among 310,000. normalized B-score (activity score, 25-100; higher = stronger inhibition) at 10 µM;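 active means ratio plate-corrected score three or more library SD toward inhibition, starting fluorescence score within five deviations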;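 further: score derived from kinetic fluorescence span divided by baseline fluorescence per well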
# CRFBP-R2 agonist: CRF-BP/CRF-R2 complex agonism | HEK293 CRF-R2/CRF-BP, calcium dye fluorescence (FLIPR); percent of saturating CRF peptide response | activation, % at 13.2 µM | hit rate 0.46% among 350,000 | AID 588473;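 active means activation of at least 50%, plus an integration ratio under a set limit after plate pattern correction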;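 further: plate controls were neutral control wells without compound for no effect and CRF at EC100 for full effect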
# Numbers without * were called inactive; i = inactive; nt = no result given. An excerpt weighted towards active compounds, which were near 5.1% of everything screened.
SMILES,GRIN3A LBD mod,ANO1 activ,MPTP block,CRFR2-BP antag,ANO1 block,CRFBP-R2 agonist
COc1ccc(C)cc1NC(=O)C(Sc1nnc2ccccn12)c1ccccc1 (stereo unspecified),15*,i,-10,3,i,-3
COc1ccc(C(=O)N(c2c(C)cccc2C)C(COC(C)=O)COC(C)=O)cc1,nt,nt,0,nt,nt,nt
C[C@H](CO)N1C[C@H](C)[C@@H](CN(C)C(=O)Nc2cc(F)ccc2F)Oc2ncc(-c3cccc(F)c3)cc2C1=O,nt,nt,1,6,nt,3
CSc1ccccc1NC(=O)CN(C)C(=O)Cc1c(F)cccc1Cl,0,i,-1,8,i,-1
O=C(Cn1nc(-c2ccccc2Cl)ccc1=O)Nc1ccc(Br)cc1,0,-30*,0,-48,i,20
CCCCN1CCCCC1(C)C(=O)NCc1cccc(OC)c1 (stereo unspecified),nt,nt,-1,nt,nt,nt
O=C(N/N=C\c1c[nH]c2ccccc12)c1ccc(O)cc1,41*,i,2,2,i,-1
O=C(c1ccc(Br)cc1)N1CCN(c2ncccn2)CC1,-1,i,0,94*,i,-1
COc1cc(NC(=S)NC(C)=O)ccc1NC(=O)C(C)C,11*,i,-1,3,i,3
CCOC(=O)N1CCc2c(sc(NC(=O)c3ccc(Cl)s3)c2C(N)=O)C1,nt,nt,nt,nt,100*,nt
CCc1ccc2c(c1)/C(=C/C(=O)c1cccs1)C(=O)N2,-30,i,2,-3,i,0
Cc1ccc(-n2c(N)c(C#N)c(-c3ccc(Cl)cc3)c(C#N)c2=O)cc1,20*,i,1,2,i,-2
COc1cc(C[C@H](C)[C@H](C)Cc2ccc3c(c2)OCO3)ccc1O,-36,i,3,59*,i,0
COc1ccc(-c2nc(CN3CCC(C(=O)N4CCOCC4)CC3)c(C)o2)cc1C,3,i,-1,2,i,-1
CCOc1ccc2c(c1)/C(=N/N1C(=O)c3ccccc3C1=O)C(=O)N2,6,i,0,105*,i,0
O=C(Nc1ccccc1Oc1cccnc1)C1CCCN(Cc2ccccc2O)C1 (stereo unspecified),-1,i,1,99*,i,-4
CCCCNS(=O)(=O)CCNCc1ccco1,0,nt,-2,3,nt,3
CC(=O)N1CCOc2ccc(S(=O)(=O)N3CCC(C(=O)Nc4cc(C)cc(C)c4)CC3)cc21,-3,i,-1,27,i,0
COc1ccc(N2CCN(CCCNC(=O)CN3C(=O)COc4ccccc43)CC2)cc1,2,i,0,-14,i,2
CCN(C(=O)COC(=O)c1c(-c2ccccc2)noc1C)c1c(N)n(Cc2ccccc2)c(=O)[nH]c1=O,15*,i,-2,-20,i,0
CC(OC(=O)/C=C/c1ccc2ccccc2n1)C(=O)Nc1ccc(S(N)(=O)=O)cc1 (stereo unspecified),-3,i,1,-7,i,0
O=C(Nc1cc(-c2ccccc2)[nH]n1)c1ccccc1F,24*,i,1,-17,i,2
CC1(C)C[C@H](O)[C@@]23C[C@@H](OC2=O)[C@]2(C)C(=CCC4[C@@]5(C)CC[C@H](O)C(C)(C)C5CC[C@]42C)[C@@H]3C1 (stereo partly specified),-12,nt,nt,-43,i,74*
CC(C)CCN1C(=O)c2cccc3c(N)ccc(c23)C1=O,14*,i,1,-101,i,166*
O=C(Cc1ccccc1)NNC(=O)Nc1ccc(Cl)c(Cl)c1,-3,i,7,-1,i,-1
SMILES,GRIN3A LBD mod,ANO1 activ,MPTP block,CRFR2-BP antag,ANO1 block,CRFBP-R2 agonist
CC(=O)Nc1ccc(N/C(N)=N/c2nc(C)cc(C)n2)cc1,-4,i,-1,-6,i,-2
CCOc1ccc(NC(=O)[C@@H](NC(=O)c2ccccc2)[C@@H](C)CC)cc1,7,i,4,63*,i,0
O=[N+]([O-])c1ccc(-c2ccc(/C=N/O)o2)cc1,33*,i,2,-9,i,-1
O=C(NCc1cccnc1)Nc1ccc(Cl)c(Cl)c1,-6,i,2,-10,i,3
CC(=O)Nc1ccc(NC(=O)c2ccc(NS(=O)(=O)c3cc(C(C)(C)C)ccc3C)cc2)cc1,17*,i,4,-5,i,0
O=C1c2ccccc2C(c2nnnn2Cc2ccccc2)N1CCc1ccc(O)cc1 (stereo unspecified),nt,nt,-2,nt,nt,nt
CCOC(=O)C1CCN(C(=O)c2ccc3c(=O)n4nc(Nc5ccccc5)sc4nc3c2)CC1,nt,nt,0,9,nt,2
O=C(CN1C(=O)C2CC=CCC2C1=O)Nc1nc(-c2ccc(F)c(F)c2)cs1 (stereo unspecified),-7,i,0,-14,nt,1
COc1ccc(Cl)cc1NC(=S)Nc1ccc(Cl)cn1,16*,i,1,-8,i,1
CCOC(=O)c1ccccc1NC(=O)N1CCn2c(C)ccc2C1CC (stereo unspecified),0,i,-10,5,i,5
Cc1cc(C)nc(SCc2ccc(C(=O)NNC(=O)Nc3cccc(Cl)c3)cc2)n1,10,i,3,70*,i,0
CN=C(Nc1ccc2c(c1)OCO2)SC1CC(=O)N(c2ccccc2)C1=O (stereo unspecified),1,i,2,25,25*,1
CCc1noc(C)c1C(=O)N(C)CC(=O)Nc1ccc(Br)cc1C,1,i,-1,-3,i,-2
COc1cccc(NC(=O)C(Sc2nnc(Nc3ccccc3C)s2)c2ccccc2)c1 (stereo unspecified),11*,i,6,-55,i,1
CC(=O)Nc1ccc(NC(=O)Nc2ccccc2C)cc1,-3,i,2,7,i,1
Cc1ccc(C)c(S(=O)(=O)c2c(N)n(/N=C/c3ccco3)c3nc4ccccc4nc23)c1,36*,i,2,-17,i,4
